From PubChem BioAssay (Tox21) come the findings set out here.

Structures are written as SMILES. Results filed as inconclusive are left out. Activity calls are given as the source filed them. Unless noted, calls come from the whole dose curve.

Experiment [1] can be described thus: Nuclear factor erythroid 2-related factor 2/antioxidant responsive element (Nrf2/ARE) small molecule agonists: qHTS cell viability counter screen in human keratinocytes (AID 1919968; active = well fitted curve in the direction sought with a large enough effect in the repeat runs; an effect the other way counts as inactive or inconclusive; note: nearly all actives have a fitted effect of over 55% in size; note: potency is the fitted concentration of half-maximal effect). The procedure, abridged:
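In human HaCaT keratinocytes stably expressing an ARE-driven luciferase, compound exposure lasted 23 h at 37 C under 5% CO2. Viable cells are quantified with a protease-based fluorogenic reagent (CellTiter-Fluor) read 1 h after addition.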

For experiment [2], the target named is Gonadotropin-releasing hormone receptor (Homo sapiens) (UniProt P30968). Description: Human gonadotropin-releasing hormone receptor (GnRHR) small molecule agonists, calcium flux assay in GnRHR-HEK293 cells (AID 1920063). Note: nearly all actives have a fitted effect of over 35% in size. Note: potency is the fitted concentration of half-maximal effect. The procedure, abridged: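 Intracellular calcium rise is the read-out: engineered human GnRHR HEK293 cells, dye-loaded, are exposed to DMSO-dissolved compounds and fluorescence at Ex/Em 480/540 is tracked for 3 min.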
Chain of Gonadotropin-releasing hormone receptor (Homo sapiens) (P30968 whole entry, looked up): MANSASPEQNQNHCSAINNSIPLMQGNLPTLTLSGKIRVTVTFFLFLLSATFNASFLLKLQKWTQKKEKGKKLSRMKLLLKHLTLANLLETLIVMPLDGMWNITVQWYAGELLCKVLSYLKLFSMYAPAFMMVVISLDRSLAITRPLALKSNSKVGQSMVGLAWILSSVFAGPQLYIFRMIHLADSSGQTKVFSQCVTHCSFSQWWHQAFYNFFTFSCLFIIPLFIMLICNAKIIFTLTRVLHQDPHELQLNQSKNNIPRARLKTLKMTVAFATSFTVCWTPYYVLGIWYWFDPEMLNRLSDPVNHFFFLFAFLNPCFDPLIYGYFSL

Experiment [3] addresses KiSS-1 receptor (Homo sapiens) (UniProt Q969F8). The experiment is described as follows: Human kisspeptin (KISS1R) small molecule agonists, calcium flux assay in KISS1R-HEK293 cells (AID 1920064; active = well fitted curve in the direction sought with a large enough effect in the repeat runs; an effect the other way counts as inactive or inconclusive). The procedure, abridged:
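Concentration-response testing used 15 concentrations in triplicate on human KISS1R-expressing HEK293 cells. Calcium-dependent fluorescence (Ex/Em 480/540) was followed kinetically for 3 min after compound transfer.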

The nature of experiment [4]: G protein-coupled receptor (GPCR) small molecule agonists, calcium flux assay: HEK293 wild type cell line counter screen (AID 1920065). The essentials: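 Fluorescence intensity signals activation. After overnight (18 h) culture and a 1 h calcium dye load at 37 C, compounds are added by pin tool and the plate read at 480/540 nm for 3 min in 1 s steps.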
Experiment [5] in a line: p53 small molecule agonists, cell-based qHTS assay with human liver microsomes (AID 1963577). The essentials: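 Fluorescence of the beta-lactamase reporter in p53RE-bla cells, detected with LiveBLAzer substrate (2 h, room temperature, dark), served as the read-out after 16 h compound exposure at 37 C with human liver microsomes and NADPH, each 0.5 mg/mL final.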
Experiment [6] can be described thus: p53 small molecule agonists, cell-based qHTS assay with human liver microsomes: qHTS cell viability counter screen (AID 1963579). Note: nearly all actives have a fitted effect of over 45% in size. The procedure, abridged:
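Cytotoxicity counter screen: p53RE-bla, 4,000 cells/well; 5 h settle, 37 C/5% CO2; cpd + HLM 0.5 mg/mL + NADPH 0.5 mg/mL (final); 16 h, 37 C; CellTiter-Glo, 30 min RT, luminescence.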

The nature of experiment [7]: p53 small molecule agonists, cell-based qHTS assay with rat liver microsomes: qHTS cell viability counter screen (AID 1963580). Note: nearly all actives have a fitted effect of over 45% in size. The essentials:
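Rat liver microsome (0.5 mg/mL final) and NADPH (0.5 mg/mL final) co-incubation with compounds for 16 h at 37 C on HCT-116 p53RE-bla cells; cytotoxicity taken from intracellular ATP luminescence.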

Experiment [8] is described as follows: p53 small molecule agonists, cell-based qHTS assay: qHTS cell viability counter screen (AID 1963581). Note: nearly all actives have a fitted effect of over 45% in size. The essentials:
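Luminescence from CellTiter-Glo, reflecting ATP content, serves as the cytotoxicity measure; it is taken after the 2 h reporter substrate step in HCT-116 p53RE-bla cells dosed for 16 h at 37 C.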

The nature of experiment [9]: p53 small molecule agonists, cell-based qHTS assay (AID 1963582; active = well fitted activation curve with a large enough effect in the signal ratio in the repeat runs, not every such curve was filed as active; the % refers to the signal ratio). The procedure, abridged: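 After plating, p53RE-bla cells sat 5 h in the incubator; compounds or DMSO vehicle were pinned in; a 16 h incubation at 37 C followed; FRET substrate was added and, 2 h later at RT, fluorescence was measured.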
The target of experiment [10] is 5-hydroxytryptamine receptor 2A (Homo sapiens) (UniProt P28223). Description: 5-hydroxytryptamine receptor 2A (HTR2A) small molecule antagonists, cell-based qHTS assay (AID 1963586). Note: nearly all actives have a fitted effect of over 45% in size. The procedure, abridged:
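CHO cells stably expressing human HTR2A were plated for 18 h at 37 C, then loaded with calcium dye for 1 h. Compounds were preincubated 5 min at room temperature before DOI (4 nM solution) was added. Kinetic fluorescence was read for 3 min.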

For experiment [11] the target is unchanged. The experiment is described as follows: 5-hydroxytryptamine receptor 2A (HTR2A) small molecule agonists, cell-based qHTS assay (AID 1963587). Note: nearly all actives have a fitted effect of over 30% in size. The procedure, abridged: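 Kinetic calcium-flux fluorescence (2 min, 1 sec intervals) after compound addition in agonist mode. HTR2A-CHO cells were cultured 18 h, then dye-loaded 1 h at 37 C.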
The target of experiment [12] is Muscarinic acetylcholine receptor M1 (Homo sapiens) (UniProt P11229). Description: Cholinergic receptor muscarinic 1 (CHRM1) small molecule antagonists, cell-based qHTS assay (AID 1963588). Note: nearly all actives have a fitted effect of over 40% in size. The procedure, abridged:
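Compounds were tested at 15 concentrations in three independent runs. Dye-loaded CHRM1-CHO cells were exposed 5 min at room temperature before stimulation by acetylcholine added at 50nM. Intracellular calcium was read kinetically on FDSS for 3 min.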

For experiment [13] the target is unchanged. Description: Cholinergic receptor muscarinic 1 (CHRM1) small molecule agonists, cell-based qHTS assay (AID 1963589). Note: nearly all actives have a fitted effect of over 35% in size. The procedure, abridged: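 Fluorescent calcium dye reports M1 activation in stably transfected CHO cells. Compounds, 15 concentrations, added after 1 h dye loading at 37 C; kinetic reading at 1 sec intervals.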
Experiment [14] can be described thus: cAMP Responsive Elements (CRE) small molecule agonists, cell-based qHTS assay (AID 1963590). The essentials: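 Compound exposure lasted 3 h at 37 C/5% CO2 in CRE-bla HEK 293T cells grown in assay medium with 10% dialyzed FBS and 25 mM HEPES. Reporter signal came from LiveBLAzer B/G FRET substrate, 2 h, room temperature.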
Experiment [15] can be described thus: cAMP Responsive Elements (CRE) small molecule antagonists, cell-based qHTS assay (AID 1963591; active = well fitted inhibition curve with a large enough effect in the signal ratio in the repeat runs, not every such curve was filed as active; the % refers to the signal ratio; note: potency is the fitted concentration of half-maximal effect). The procedure, abridged: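 Stimulation used NKH477 at a final 0.25 uM for 3 h in compound-treated CRE-bla HEK293T cells, seeded 18 h beforehand. Reporter activity was measured with LiveBLAzer B/G FRET substrate after 2 h at room temperature.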
Experiment [16] deals with Beta-2 adrenergic receptor (Homo sapiens) (UniProt P07550). The experiment is described as follows: Adrenergic beta2 receptor (ADRB2) small molecule antagonists, cell-based qHTS assay (AID 1963592). Note: series mostly up to about 92 µM; nearly all actives have a fitted effect of over 50% in size. The essentials: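 Assay format: CHO-ADRB2 cells, 18-20hr seeding at 37C/5% CO2, then compound plus 1nM isoproterenol agonist mix for 0.5hr RT. Homogeneous time-resolved fluorescence cAMP detection after 1hr, expressed as 665/615 nm ratio.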
Chain of Beta-2 adrenergic receptor (Homo sapiens) (P07550 whole entry, looked up): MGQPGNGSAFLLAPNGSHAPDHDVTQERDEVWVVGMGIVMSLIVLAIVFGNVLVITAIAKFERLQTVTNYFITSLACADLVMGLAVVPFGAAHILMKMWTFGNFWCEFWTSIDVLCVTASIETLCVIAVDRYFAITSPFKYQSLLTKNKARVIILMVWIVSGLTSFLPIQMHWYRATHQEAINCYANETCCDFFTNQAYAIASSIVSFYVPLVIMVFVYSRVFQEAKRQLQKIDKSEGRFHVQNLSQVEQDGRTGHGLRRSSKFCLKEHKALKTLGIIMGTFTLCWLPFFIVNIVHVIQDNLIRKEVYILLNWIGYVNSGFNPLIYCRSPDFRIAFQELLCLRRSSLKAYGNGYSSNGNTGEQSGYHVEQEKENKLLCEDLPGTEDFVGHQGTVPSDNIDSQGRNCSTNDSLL

In experiment [17] the target is D(2) dopamine receptor (Homo sapiens) (UniProt P14416). The experiment is described as follows: Dopamine D2 receptor (DRD2) small molecule agonists, cell-based qHTS assay (AID 1963594). Note: nearly all actives have a fitted effect of over 35% in size. The procedure, abridged: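 cAMP accumulation in DRD2-HEK293 cells measured by HTRF after 1 h detection; compounds added 10 min before NKH477 (200nM […]) forskolin-analogue stimulation, 30 min at room temperature, with Ro20-1724 present at 0.1 mM final.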
Chain of D(2) dopamine receptor (Homo sapiens) (P14416 whole entry, looked up): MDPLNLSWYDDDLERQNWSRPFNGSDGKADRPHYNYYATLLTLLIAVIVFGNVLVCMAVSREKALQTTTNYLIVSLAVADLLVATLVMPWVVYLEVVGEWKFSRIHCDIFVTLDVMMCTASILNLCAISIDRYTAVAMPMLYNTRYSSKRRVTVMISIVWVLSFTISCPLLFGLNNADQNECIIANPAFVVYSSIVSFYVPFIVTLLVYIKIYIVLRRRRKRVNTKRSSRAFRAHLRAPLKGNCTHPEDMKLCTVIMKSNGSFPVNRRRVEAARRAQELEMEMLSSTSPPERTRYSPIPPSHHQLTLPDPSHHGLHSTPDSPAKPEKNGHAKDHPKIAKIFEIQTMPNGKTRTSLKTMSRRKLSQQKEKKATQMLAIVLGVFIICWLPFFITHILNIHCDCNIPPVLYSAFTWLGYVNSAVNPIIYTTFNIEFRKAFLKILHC

Experiment [18] has the same target. Description: Dopamine D2 receptor (DRD2) small molecule antagonists, cell-based qHTS assay (AID 1963595; active = well fitted inhibition curve with a large enough effect in the signal ratio in the repeat runs, with a control signal flat; the % refers to the signal ratio). The essentials:
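Stable D2 receptor HEK293 line, 24 h after seeding. Compound preincubated 10 min, then quinpirole (12 nM) with forskolin analogue NKH477 (200 nM), 30 min, room temperature. Detection by time-resolved FRET of cAMP.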

Experiment [19] in a line: p53 small molecule agonists, cell-based qHTS assay with rat liver microsomes (AID 1963578). The essentials:
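Cells carrying a p53 response element–beta-lactamase reporter were plated and rested 5 h, then dosed with compound in DMSO plus rat liver microsomes and NADPH, each at 0.5 mg/mL final. After 16 h at 37 C, LiveBLAzer substrate was added for 2 h.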

Chain of 5-hydroxytryptamine receptor 2A (Homo sapiens) (P28223 whole entry, looked up): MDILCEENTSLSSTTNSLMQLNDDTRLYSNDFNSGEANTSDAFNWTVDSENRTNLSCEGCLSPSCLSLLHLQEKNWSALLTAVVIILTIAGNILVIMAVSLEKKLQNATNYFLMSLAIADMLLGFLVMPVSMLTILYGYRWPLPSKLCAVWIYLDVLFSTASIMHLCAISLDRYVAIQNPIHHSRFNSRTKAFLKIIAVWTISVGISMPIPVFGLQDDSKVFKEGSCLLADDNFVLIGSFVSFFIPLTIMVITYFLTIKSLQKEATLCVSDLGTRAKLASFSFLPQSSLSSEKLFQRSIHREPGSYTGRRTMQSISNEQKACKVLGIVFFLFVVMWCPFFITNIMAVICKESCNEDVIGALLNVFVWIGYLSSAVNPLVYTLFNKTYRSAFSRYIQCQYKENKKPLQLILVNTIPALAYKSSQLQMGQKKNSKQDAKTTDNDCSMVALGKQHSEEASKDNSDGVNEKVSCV
Chain of KiSS-1 receptor (Homo sapiens) (Q969F8 whole entry, looked up): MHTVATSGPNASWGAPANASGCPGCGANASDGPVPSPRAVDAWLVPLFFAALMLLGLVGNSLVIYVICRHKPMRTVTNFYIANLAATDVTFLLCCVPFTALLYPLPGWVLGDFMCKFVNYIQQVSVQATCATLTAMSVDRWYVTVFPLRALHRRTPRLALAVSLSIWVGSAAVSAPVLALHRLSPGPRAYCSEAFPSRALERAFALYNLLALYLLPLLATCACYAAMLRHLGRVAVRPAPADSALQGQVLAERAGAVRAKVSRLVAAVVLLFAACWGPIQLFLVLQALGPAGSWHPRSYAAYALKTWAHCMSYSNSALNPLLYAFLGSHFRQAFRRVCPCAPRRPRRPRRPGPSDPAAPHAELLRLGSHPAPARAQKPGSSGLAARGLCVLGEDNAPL
Chain of Muscarinic acetylcholine receptor M1 (Homo sapiens) (P11229 whole entry, looked up): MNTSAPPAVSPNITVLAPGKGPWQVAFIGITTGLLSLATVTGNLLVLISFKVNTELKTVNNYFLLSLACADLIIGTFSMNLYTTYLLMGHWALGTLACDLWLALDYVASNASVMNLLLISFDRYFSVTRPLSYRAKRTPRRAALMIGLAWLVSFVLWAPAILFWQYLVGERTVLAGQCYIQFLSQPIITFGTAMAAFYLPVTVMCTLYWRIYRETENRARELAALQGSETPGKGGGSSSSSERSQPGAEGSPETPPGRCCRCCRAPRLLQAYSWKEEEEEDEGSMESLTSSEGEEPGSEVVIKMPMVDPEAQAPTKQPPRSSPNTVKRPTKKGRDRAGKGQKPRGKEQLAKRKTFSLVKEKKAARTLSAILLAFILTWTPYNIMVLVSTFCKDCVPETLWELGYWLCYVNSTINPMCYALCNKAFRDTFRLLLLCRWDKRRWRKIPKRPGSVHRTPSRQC

On to `COC(=O)/C=C(\C)CCC=C(C)C`, for which the Potency result in experiment [1], in experiment [2], in experiment [3], in [4], in experiment [5] and in experiment [6] was “inactive” in each case. For the same molecule, the Potency entry in [7], in experiment [8], in [9], in experiment [10], in [11] and in experiment [12] was “inactive” each time. The Potency result in [13], in [14], in experiment [15], in experiment [16], in experiment [17] and in experiment [18] was “inactive” in each case.
As for `O=C1CCCCCCCCCCCCCCO1`, the Potency result in experiment [1], in experiment [2], in experiment [3], in experiment [4], in experiment [19] and in experiment [6] was “inactive” each time. The Potency result in experiment [7], in experiment [8], in experiment [9], in experiment [10], in experiment [11] and in [13] was “inactive” each time. The Potency entry in experiment [14], in experiment [16], in experiment [17] and in [18] was “inactive” in each case.
Consider `c1ccc(B(c2ccccc2)c2ccccc2)cc1`, for which the Potency result in [1], in [2], in experiment [3], in [4], in experiment [19] and in experiment [6] was “inactive” each time. Also, the Potency result in experiment [7], in [8], in experiment [9], in experiment [10], in experiment [11] and in [13] was “inactive” each time. Besides, the Potency result in [14], in [16], in experiment [17] and in [18] was “inactive” in each case. Moreover, the Potency in experiment [15] is 28.5 µM (active).
As for `c1ccc2c(c1)ccc1c3ccccc3ccc21`, the Potency result in experiment [1], in [2], in [3], in [4], in [5] and in experiment [19] was “inactive” throughout. For the same molecule, the Potency result in experiment [8], in experiment [9], in experiment [11], in [12], in experiment [13] and in experiment [14] was “inactive” throughout. The Potency result in experiment [15], in experiment [16], in experiment [17] and in experiment [18] was “inactive” in each case.
Consider `O=C(O)c1ccccc1C(=O)OCc1ccccc1`, for which the Potency result in experiment [1], in [2], in [3], in [4], in experiment [19] and in experiment [6] was “inactive” in each case. The Potency result in experiment [7], in experiment [8], in experiment [9], in experiment [10], in experiment [11] and in [12] was “inactive” each time. Moreover, the Potency entry in [15], in experiment [16], in [17] and in experiment [18] was “inactive” each time.
For `CN(C)CC/C=C1\c2ccccc2COc2ccccc21`, the Potency entry in [1], in [2], in experiment [3], in experiment [4], in [5] and in experiment [6] was “inactive” each time. In addition, the Potency result in [7], in experiment [8], in experiment [9], in experiment [14], in experiment [15] and in experiment [17] was “inactive” throughout. The Potency entry in experiment [18] is “inactive”.
Turning to `CNCCC(Oc1ccc(C(F)(F)F)cc1)c1ccccc1` (centres undefined), the Potency in experiment [1] was 26.9 µM (active); in experiment [2], 38.4 µM (active). Also, the Potency entry in [3], in experiment [4], in experiment [19], in experiment [6], in experiment [7] and in experiment [8] was “inactive” each time. Besides, the Potency entry in [9], in experiment [15], in experiment [16], in [17] and in experiment [18] was “inactive” throughout.
